From PubChem BioAssay AID624481 (The Scripps Research Institute Molecular Screening Center, 2012)
Values without a mark were called inactive. Calls of active or inactive are those of the source. No stated cut-off is given here; in the data, active means inhibition above about 50%; inactive means the rest.

target: Prolyl endopeptidase-like (Mus musculus) (UniProt Q8C167); experiment: mouse PREPL enzyme inhibition by screening hits – biochemical, gel-based competitive ABPP, fluorescence, HTS hits, PREPL inhibitor project (AID 624481); settings: purified mouse PREPL, at 20 µM, hits give high values
Sequence (Q8C167 whole entry, looked up): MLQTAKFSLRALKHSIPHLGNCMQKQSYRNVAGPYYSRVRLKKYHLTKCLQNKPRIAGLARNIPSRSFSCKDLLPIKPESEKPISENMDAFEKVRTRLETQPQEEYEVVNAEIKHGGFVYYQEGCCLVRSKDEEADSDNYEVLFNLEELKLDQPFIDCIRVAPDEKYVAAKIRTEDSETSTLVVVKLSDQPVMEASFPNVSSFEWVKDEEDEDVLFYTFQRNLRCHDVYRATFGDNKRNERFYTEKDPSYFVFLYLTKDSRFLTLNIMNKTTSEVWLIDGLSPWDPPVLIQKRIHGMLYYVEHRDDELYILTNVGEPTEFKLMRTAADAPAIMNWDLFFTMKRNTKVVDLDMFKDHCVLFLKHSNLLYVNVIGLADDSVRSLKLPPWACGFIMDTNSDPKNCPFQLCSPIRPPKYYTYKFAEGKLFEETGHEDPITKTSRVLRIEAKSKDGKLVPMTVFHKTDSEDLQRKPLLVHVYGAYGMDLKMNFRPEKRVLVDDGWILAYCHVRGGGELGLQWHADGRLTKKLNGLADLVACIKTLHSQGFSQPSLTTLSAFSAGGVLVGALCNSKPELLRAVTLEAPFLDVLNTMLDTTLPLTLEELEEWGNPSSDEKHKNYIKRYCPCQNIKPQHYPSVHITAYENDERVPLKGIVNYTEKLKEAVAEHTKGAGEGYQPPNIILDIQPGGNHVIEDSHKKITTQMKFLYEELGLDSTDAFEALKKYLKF

| SMILES | inhibition |
| --- | --- |
| C[C@H](CO)N1C[C@H](C)[C@H](CN(C)Cc2ccccc2)Oc2c(NC(=O)Nc3ccc(F)cc3)cccc2C1=O | -56% |
| COc1cc(NC(=O)CN2CCN(c3ccccc3F)CC2)c(C)cc1[N+](=O)[O-] | -92% |
| C#CCOCCOCCOCCNc1nc(N2CCN(C(=O)[C@H](CCCCN)n3cc([C@@H](N)C(C)CC)nn3)CC2)nc(N2CCN(C(=O)[C@H](Cc3cc4ccccc4[nH]3)n3cc([C@@H](N)C(C)CC)nn3)CC2)n1 (some centres not stated) | -33% |
| CN(C)c1ccc(NC(=O)c2ccc(Cn3cc([N+](=O)[O-])cn3)cc2)cc1 | -9% |
| C#CCOCCOCCOCCNc1nc(N2CCN(C(=O)CCCCCCCCCCNC(=O)Cn3cc(CCCCCN)nn3)CC2)nc(N2CCN(C(=O)CCCCCCCCCCNC(=O)[C@H](CO)n3cc(CCCSC)nn3)CC2)n1 | 31% |
| Clc1cccc(-c2ccc(C3Nc4cccc5cccc(c45)N3)o2)c1 | 100% (active) |
| CC1(C)N=C(N)N=C(N)N1c1ccc(Oc2ccc(Cl)cc2)c(Cl)c1 | -35% |
| O=C1N/C(=C/c2ccc(N3CCOCC3)cc2)C(=O)N1Cc1ccc(F)cc1 | -30% |
| COc1ccc(OCC(=O)NNc2c3ccccc3nc3ccccc23)cc1 | -2% |
| Cc1cccc(C2CC(c3ccc(Cl)cc3)Nc3nc(N)nn32)c1 (configuration not stated) | -60% |
| C[N+](C)(CCCCCC[N+](C)(C)CCCN1C(=O)c2cccc3cccc(c23)C1=O)CCCN1C(=O)c2cccc3cccc(c23)C1=O | -29% |
| Cc1ccn2c(Nc3ccc4c(c3)OCO4)c(-c3ccccn3)nc2c1 | -41% |
| CCN(CC)CCNc1ccc(CO)c2sc3ccccc3c(=O)c12 | -23% |
| Cc1ccc(OCC(=O)Nc2ccc(N3CCN(C(=O)c4ccco4)CC3)cc2)c(C)c1 | -7% |
| CC[C@@H](C)[C@@H]1CN([C@@H](C)CN2CCC[C@H]2CN2C(N)=NC[C@H]2C(C)C)C(=N)N1CCc1ccc(Cl)c(Cl)c1 | -48% |
| Cc1ccc(Nc2nc(NCCO)c3ccccc3n2)cc1C | -33% |
| Cc1ccc(-c2csc(=Nc3cccnc3)n2CCCN2CCCC2=O)cc1C | -149% |
| CCN1/C(=C/c2ccc3cc(C)ccc3[n+]2CC)Sc2ccccc21 | 98% (active) |
| CC1CC(C)CN(C(=O)c2ccc3c(c2NCCO)C(=O)c2ccccc2C3=O)C1 (configuration not stated) | 7% |
| Cc1cc(N2CCN(C)CC2)nc2ccc(NC(=O)CCC(=O)N3CCN(c4ccc([N+](=O)[O-])cc4)CC3)cc12 | -92% |
| CN(C)c1ccc(N=C/C=C2\N(C)c3ccccc3C2(C)C)cc1 | -78% |
| Nc1nn(-c2ccccc2)c(N)c1N=Nc1ccc2c(c1)OCO2 | 17% |
